# Reference: PubChem BioAssay
# Results filed as inconclusive are left out. A number with no mark means an inactive call. The source made the active and inactive calls.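 Rule for the calls: active = viability at or below 27.92% in each of two runs, the all-compound median minus 4 SD; inconclusive = no clear call, values can overlap the other calls; inactive = the rest.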
# Assay: viability of PTEN-null HCT116 cells – cell-based, HCT116 clonal line, CellTiter-Glo, pilot screen (AID 824);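 note: 0% = 20 µM Hyamine control and 100% = vehicle cell control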
# Settings: HCT116 PTEN-deleted viability, 60 h, at 10 µM, hits give low values
row,SMILES,viability
1,CCOCCOC(=O)C1=C(C)N(C)C(=O)NC1c1ccccc1Cl (stereo not given),99.8%
2,COc1ccc(C(=O)NCC(c2cccnc2)N2CCN(c3ccccc3)CC2)cc1OC (stereo not given),93.1%
3,CCCCCCN=CC1=C(O)C(C(=O)OC)C(C)(C)CC1=O (stereo not given),95.3%
4,COCCN1C=C(C(=O)OC)C(c2ccc3c(c2)OCO3)C(C(=O)OC)=C1,102%
5,CCCCCOC(=O)Cn1c(=O)oc2ccccc21,97.8%
6,O=C(NCc1ccco1)c1nnc(Cc2ccc(F)cc2)o1,89.5%
7,CCOC(=O)CSc1nc2sc(C(=O)O)c(C)c2c(=O)[nH]1,103%
8,COc1ccc(NC(=O)C2c3cc(OC)c(OC)cc3C(=O)N(C)C2c2cccnc2)cc1OC (stereo not given),95.5%
9,Fc1ccc(-n2[nH]nnc2=S)cc1N1CCCC1,99.6%
10,CCc1c(C)sc(NC(=O)c2cccs2)c1C(=O)OC(C)C,79.1%
11,COC(=O)c1cc(OC)c(OC)cc1NC(=O)c1c(-c2ccccc2Cl)noc1C,60.2%
12,CC1=C(C(=O)OCC2CCCO2)C(c2ccncc2)C2=C(CCCC2=O)N1 (stereo not given),98.1%
13,COc1ccc(S(=O)(=O)N2CCC(C(=O)N3CCc4ccccc4C3)CC2)cc1OC,87.6%
14,O=C(CN1CCOc2ccccc21)N1CCC(Cc2ccccc2)CC1,95.1%
15,CCOCCCNC(=O)C(c1ccc(Cl)cc1)N1CCN(c2ccccc2)CC1 (stereo not given),85%
16,COC(=O)c1c(NC(=O)CSc2nnnn2-c2ccccc2)sc2c1CCC(C)C2 (stereo not given),78.3%
17,COC(=O)C1C(C(C)C)N(c2ccccc2)OC1(C)O (stereo not given),96.9%
18,O=C(CCSCCC(=O)NCc1cccs1)NCc1cccs1,96.3%
19,CCOc1ccc(-n2c(SCC(=O)NCc3ccco3)nc3c([nH]c4ccccc43)c2=O)cc1,64.1%
20,Cc1ccc2oc(=O)c3cnn(CC(=O)NCCN(C)C)c3c2c1,97.7%

row,SMILES,viability
1,Cc1ccc(C(C)C)c(OCC(=O)N2CCOCC2)c1,91.4%
2,Cc1ccc(-c2nnc(SCC(=O)Nc3ccccc3F)o2)cc1,37.8%
3,c1ccc(CN2CCN(c3nc4ccccc4n4cnnc34)CC2)cc1,86%
4,O=C(Cn1nc(C(=O)O)c2ccccc2c1=O)NCC1CCCO1 (stereo not given),102%
5,Cc1ccc2c(c1)c1c(n2CC(O)CN2C(=O)CNC2=O)C(=O)CCC1 (stereo not given),101%
6,CCCCNc1ncnc2c1cnn2-c1ccc(Cl)cc1,20.4% (active)
7,Cc1ccc(-n2ncc3c(NCCCn4ccnc4)ncnc32)c(C)c1,90.6%
8,CCOC(=O)c1sc(NC(=O)C2CCCO2)c(C(=O)OCC)c1C (stereo not given),93%
9,CC(C)Oc1ccc(N2CC(C(=O)Nc3ccc4c(c3)OCO4)CC2=O)cc1 (stereo not given),99.5%
10,CC(=O)c1cc(F)c(N2CCN(CCC#N)CC2)cc1C,81.3%
11,CC12CC(NC(=O)N1CCc1ccccc1)c1ccccc1O2 (stereo not given),73.8%
12,COc1ccc2nc(NC(=O)c3ccc4ncsc4c3)sc2c1,82.5%
13,CCOC(=O)c1c(NC(C)=O)no[n+]1[O-],97.1%
14,COc1ccc(N2CCN(CCCNS(=O)(=O)c3ccc4c(c3)oc(=O)n4C)CC2)cc1,97.4%
15,Cn1c(C(=O)N2CCCCCC2)cc2c(=O)n(C)c3ccccc3c21,92.3%
16,COc1ccc(N(CC(=O)Nc2cc(OC)ccc2OC)S(=O)(=O)c2c(C)nn(C)c2C)cc1,81%
17,Cn1c2ccc(Cl)cc2c2nc3ccccc3nc21,76.6%
18,COc1ccc(C(=O)N2CCC(C(=O)Nc3ccc(OC)c(OC)c3)CC2)cc1,89%
19,Cc1ccc(O)c(-c2cc(C(F)(F)C(F)F)nc(-c3ccccc3)n2)c1,73%
20,COc1ccccc1-c1nnc(SCC(=O)N2CCOCC2)o1,95.7%
